40 molecules from PubChem BioAssay (NCI) can be followed below.

Molecules are shown by their SMILES. The panel holds about 83,000 compounds, 20% with a hit somewhere; the sample as a whole holds those more often.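 Plates (96-well) were seeded with cells, treated with compound at one concentration, and incubated for 48 hours before percent growth was determined.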 Unmarked numbers belong to inactive results. Activity calls are given as the source filed them.

In the assay the test system is M14 melanoma. Put plainly: NCI-60 one-dose screen, 48 h (100 = growth as untreated, 0 = no growth, -100 = all killed). The note with it: 10 µM. The method, then: Growth inhibition of the M14 human tumor cell line is measured as a screen for anti-cancer activity. Cells are grown in 96 well plates and exposed to the test compound for 48 hours. Compounds are tested at a single concentration, which is 10^-5 M for most compounds. The reported endpoint is percent growth (GI% or GIPRCNT), where numbers from 0 - 100% represent growth inhibition, and numbers from -100% - 0 represent cell death. For example, a value of 40 represents 60% growth inhibition. A value of 0 means no net growth occurred over the course of the experiment. A value of -40 indicates 40% of cells at the beginning of the experiment died by the end of the experiment. A value of -100 means all cells are dead at the end of the experiment.
NCI-60 Human Tumor Cell Lines Screen was performed using the standard one-dose NCI protocol, which is described in more detail at https://dtp.cancer.gov/discovery_development/nci-60/default.htm.
Compounds with GIPRCNT values below 10 were considered active. Activity score was based on GIPRCNT using the following formula: […]
Score is 0 for GIPRCNT values of 100 or above, 50 for GIPRCNT values of 0, and 100 for GIPRCNT values of -100.
Consider `COc1ccc(-c2nn(-c3cccc(NC(=O)c4cc(C(F)(F)F)cc(C(F)(F)F)c4)c3)cc2-c2ccncc2)cc1Cl`, for which the growth is 64%.

For the molecule `COc1cc(OC)cc(-c2cncn2-c2ccc(-c3nc4cc(OC)cc(OC)c4s3)cc2)c1`, the growth is 38.8%.

For `O=C1Nc2ccc(Cl)cc2/C1=C\c1c(-c2ccc(Cl)cc2)nc2sc(C3CC3)nn12`, the growth is 74.2%.

`CCCCCCCCCCCC[n+]1ccc(C(N)=O)cc1`: the growth was 10.8%.

With `O=c1c2ccccc2nc(SCCN2CCCCC2)n1CCc1ccccc1`, the growth is 103%.

With `N#CCCN1C/C(=C/c2ccc(Cl)cc2)C(=O)/C(=C/c2ccc(Cl)cc2)C1`, the growth is -44.1% (active).

Turning to `COC(=O)[C@@H]1[C@H](O)[C@H](C)[C@H](O)[C@@](C)(O)/C=C\C=C(C)C(=O)Nc2c(C)c(OC(C)=O)c3c(c2O)C(=O)C(C)=C2OCOC(=C23)C(C)=C[C@@](C)(O)[C@H](O)[C@@H](C)[C@H]1OC(C)=O`, the growth is 122%.

As for `Cc1cccc(Cl)c1NC(=O)c1ccc2nc(NC(=O)NC3CCN(C)CC3)sc2c1`, the growth was 104%.

Turning to `COc1ccc(-c2nc(-c3nc4cc(Cl)c(Cl)cc4[nH]3)c3ccccn23)cc1`, the growth is 70.1%.

In the case of `COc1cc(Cc2cc(-c3ccc(Cl)cc3)n[nH]c2=O)ccc1O`, the growth is 108%.

In the case of `O=C(Nc1cccc(-n2cc(-c3ccncc3)c(-c3ccc(O)c(Cl)c3)n2)c1)c1cc(C(F)(F)F)cc(C(F)(F)F)c1`, the growth was 59.6%.

`COc1ccc(Nc2cc(C)nc(NCCCNc3ccnc4cc(Cl)ccc34)n2)cc1`: the growth is -81.1% (active).

`COc1cc2nc(Nc3cccc(NC(C)=O)c3)nc(N)c2cc1OC`: the growth was 107%.

With `COc1ccc(-c2nn(-c3cccc(NC(=O)Nc4cc(C(F)(F)F)cc(C(F)(F)F)c4)c3)cc2-c2ccncc2)cc1Cl`, the growth is -34.1% (active).

As to `COc1cc(Nc2ccnc(NCCNc3ccnc4cc(Cl)ccc34)n2)cc(OC)c1`, the growth is -79.9% (active).

Consider `O=C1c2ccc3c4c(ccc(c24)C(=O)N1CCNCc1ccccc1)C(=O)N(CCNCc1ccccc1)C3=O`, for which the growth is -62.3% (active).

In the case of `Nc1c(C(=O)Nc2ccccc2)sc2nc3c(cc12)C(O)CCC3` (stereo not given), the growth is 22.1%.

Take `CCCCCCCNc1nc(C=O)ncc1-c1ccc(C(F)(F)F)cc1`: the growth is 102%.

Take `COc1ccc(C2=Nc3c(C)nn(-c4ccccc4)c3NC(c3ccc(Oc4ccnc5cc(Cl)ccc45)c(OC)c3)C2)cc1` (stereo not given): the growth was 95.1%.

As for `C=C(C(=O)c1ccccc1)C(NC(C)(C)C)c1ccccc1` (stereo not given), the growth was -33.6% (active).

In the case of `Cc1ccc(C(=O)Nc2cccc(F)c2)cc1NC(=O)C1(c2ncnc3[nH]ccc23)CC1`, the growth was 60%.

For the molecule `O=[P@@]1(c2ccccc2)O[C@H](COCc2ccccc2)[C@@H](OCc2ccccc2)[C@H](OCc2ccccc2)[C@H]1O`, the growth is 102%.

As for `CCCCCC(=O)c1ccc(OCCCN2CCN(C(=O)OCC)CC2)cc1`, the growth is 103%.

Regarding `COc1ccc(Oc2nc(NC3CCCC3)nc(Sc3ccc(OC)cc3)n2)cc1`, the growth was 87.6%.

For `CN(CCc1ccccn1)c1ccccc1`, the growth was 100%.

As to `CC(C)(C)c1cc(Br)cc(C(C)(C)C)c1O`, the growth was 115%.

Take `Cc1cc2c(C)c3cc(C)c(N)cc3nc2cc1N`: the growth is 9.16% (active).

Regarding `COc1cc(-c2nc(-c3nnc(-c4ccc(F)c(Cl)c4)o3)c3ccccn23)cc(OC)c1OC`, the growth is 70%.

`Clc1ccc(/C=C2\CCCC3=C2N=C2SC=NN2C3c2ccc(Cl)cc2)cc1` (stereo not given): the growth is 94.9%.

As for `Nc1ccc2c(c1)Cc1cc(N)c(Br)cc1-2`, the growth is 102%.

Consider `CCC(=O)N1C/C(=C/c2ccc(Cl)cc2)C(=O)/C(=C/c2ccc(Cl)cc2)C1`, for which the growth was -61.9% (active).

`Oc1[nH]c2ccc(Cl)cc2c1/C=c1/ccc2c(c1)N=C(c1cccs1)N=2`: the growth was 77.1%.

With `COc1ccc(C2=NN(C(=O)c3ccc(S(C)(=O)=O)cc3)C(c3ccc(OC)c(OC)c3)C2)c(OC)c1` (stereo not given), the growth was 103%.

Regarding `N#CCCN1C/C(=C/c2ccccc2)C(=O)/C(=C/c2ccccc2)C1`, the growth is -9.82% (active).

Consider `CNc1ncc(-c2ccc(C(F)(F)F)cc2)c(NC2CCCCCC2)n1`, for which the growth is 93.9%.

As for `Cc1c(Cl)cccc1NC(=O)c1sc2nc3c(cc2c1N)C(=O)CCC3`, the growth was 3.72% (active).

`CCN(CC)CCNc1ccc(CO)c2oc3cc(Cl)ccc3c(=O)c12`: the growth is 60.3%.

For `COc1cc2cc3c(nc2cc1OC)CCN3Cc1ccc(NC(=O)c2ccc(Cl)c(C(F)(F)F)c2)cc1`, the growth was 104%.

As to `CN(C)CCN1C(=O)c2cccc3cc(N)cc(c23)C1=O`, the growth is 42%.

For `ClCCOCCn1cnc2c(Cl)nc(Cl)nc21`, the growth is 46.5%.
